# Measurements as given in PubChem BioAssay AID430 (Sanford-Burnham Center for Chemical Genomics, 2006).
# In all, about 63,000 compounds went through this assay and about 1,100 (1.7%) were called active. Only a selection was taken, and actives are over-represented in it overall. Entries with a potency or affinity are not part of this list. Values without a mark were called inactive. No stated cut-off is given here; in the data, active means cytotoxicity above about 50%; inactive means the rest.
# Test: HPDE-C7 pancreatic duct cell viability loss – fluorescence, HTS (AID 430);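 further: cells exposed to compound for 48 hours before viability readout; 0% = vehicle and 100% = reference cytotoxic drug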
# Conditions: HPDE-C7 pancreatic duct cells viability, at 10 µM, active compounds read high
row,Compound,cytotoxicity
1,O=C(Nc1nc2ccccc2n1CCN1CCCC1)c1ccc(Cl)cc1,59.6% (active)
2,COc1ccc(NC(=O)C2CC(=O)NC(Nc3cccc(C)c3)=N2)cc1 (stereo unspecified),5.9%
3,Fc1ccc2[nH]c3c(N4CCN(Cc5ccc6c(c5)OCO6)CC4)ncnc3c2c1,89.3% (active)
4,CCCCCn1c(N(C)Cc2ccccc2)nc2c1c(=O)[nH]c(=O)n2C,-0.6%
5,CCOc1ccccc1C1CC(=O)Nc2cc3c(cc21)OCCO3 (stereo unspecified),51.1% (active)
6,CCCCN(CC)S(=O)(=O)c1ccc(C(=O)Nc2nnc(-c3cccs3)o2)cc1,49%
7,CC1(C)CC(=O)C=C(Nc2ccccc2F)C1,1.2%
8,Cc1nc(Nc2nc(-c3ccccc3)cc(=O)[nH]2)nc2ccccc12,52.3% (active)
9,COc1ccccc1C(=O)Nc1nnc(-c2ccc(Cl)cc2)o1,-10.4%
10,CCOC(=O)c1sc(NC(=O)CSc2nc3c(cc2C#N)CCC3)c(C#N)c1C,4.5%
11,COCCOC(=O)C(C#N)c1nc2ccccc2nc1N1CCN(Cc2ccccc2)CC1 (stereo unspecified),8.9%
12,COc1ccccc1-n1cnc2cc(NC(C)=O)ccc21,-8.6%
13,O=C(Cn1cnc2c(nnn2Cc2ccccc2F)c1=O)OCc1ccccc1,-18.4%
14,COc1ccc(N2CCN(C(=O)c3ccc(S(=O)(=O)N4CCOCC4)cc3)CC2)cc1,3.1%
15,CCOC(=O)c1c(C2COc3ccccc3O2)csc1N (stereo unspecified),-2.8%
16,Cc1ccc2oc(-c3ccc(NC(=O)c4cccnc4)cc3)nc2c1,51.4% (active)
17,Cc1cc(=O)[nH]c(SCCOc2cccc(C(F)(F)F)c2)n1,-4.8%
18,NS(=O)(=O)c1ccc(S(=O)(=O)N(Cc2ccccc2F)CC2CCCO2)cc1 (stereo unspecified),-0.3%
19,COCCn1c(N)c(S(=O)(=O)c2cccs2)c2nc3ccccc3nc21,5%
20,Cc1cc(NC(c2cccnc2)c2c(C)[nH]c3ccccc23)no1 (stereo unspecified),5.2%
21,CCCOC(=O)c1ccc(NC(=O)c2cnccn2)cc1,-2%
22,CN(Cc1cccs1)C(=O)COc1ccc(-c2nnco2)cc1,-5.5%
23,Clc1ccc2oc(-c3ccccc3)nc2c1,-4.4%
24,C/C(=N\O)C1/C(=N/O)CC2C1C2(C)C (stereo unspecified),-4.3%

row,Compound,cytotoxicity
1,CC(=O)NC(c1ccco1)c1ccc2cccnc2c1O (stereo unspecified),31.1%
2,CCOC(=O)N1CCN(C/C(C)=C/c2ccccc2)CC1,-6%
3,CCOCCCn1c(=S)[nH]c2cc(C(=O)NCCN(CC)CC)ccc2c1=O,1.7%
4,CCn1c(C)c(C(C)=O)c(N2CCCCC2)nc1=S,-8.3%
5,OCC1OC(n2nc3ccccc3n2)C(O)C(O)C1O (stereo unspecified),-4.3%
6,CCc1ccc(-c2nc(C(N)=O)c3[nH]c(=O)n(-c4ccccc4OC)c3n2)cc1,52.3% (active)
7,CCOC(=O)N1CCC(NC(=O)Cn2cc3c(n2)CCC(C)C3)CC1 (stereo unspecified),6.2%
8,CC(C)[C@H](NC(=O)OC(C)(C)C)c1nnc(S(=O)(=O)Cc2c(F)cccc2Cl)o1,-7.3%
9,Cc1cccc(NS(=O)(=O)c2cccs2)n1,-0.9%
10,O=C(O)c1ccc(NS(=O)(=O)c2ccc3c(c2)OCCO3)cc1,0.3%
11,CN(C)C(=O)N1CCC(C(=O)NCc2ccccc2)CC1,-9.6%
12,CC(C)n1nc(C(=O)Nc2nc3ccc(S(C)(=O)=O)cc3s2)c2ccccc2c1=O,54.4% (active)
13,COC(=O)C1=C(C)OC(N)=C(C#N)C1c1ccc(OC)c(OC)c1OC (stereo unspecified),-14.9%
14,COc1ccc(S(=O)(=O)NCCc2csc(C)n2)cc1C,0.1%
15,CCOC(=O)CSc1nc2cc(C(=O)N3CCC(C(N)=O)CC3)ccc2c(=O)n1-c1ccccc1,-8.3%
16,CCOC(=O)CC(=O)Nc1nc2ccccc2s1,1.7%
17,Cc1nn(C(C)(C)C)c(OC(=O)C2CCCC2)c1S(=O)(=O)c1ccccc1,-9.3%
18,CCc1ccc(-c2nc(CN3CCCC(C(=O)NCCc4ccc(OC)c(OC)c4)C3)c(C)o2)cc1 (stereo unspecified),7%
19,Cc1csc2ncc(C(=O)Nc3ccccc3F)c(=O)n12,51.2% (active)
20,CCOC(=O)CC(=O)CSc1nc2c(cc1C#N)CCCCC2,-5.9%
21,CCOC(=O)CNC(=O)C(Cc1ccccc1)NS(=O)(=O)c1cccs1 (stereo unspecified),2.5%
22,CCOc1ccc(C(=O)N2CCN(c3ccccc3)CC2)cc1OCC,-51.5%
23,COc1ccccc1C1c2c(oc3ccc(Cl)cc3c2=O)C(=O)N1c1cc(C)on1 (stereo unspecified),-14.3%
24,CCN(CC)c1ccc(/C=N/n2nnnc2N)c(O)c1,-2.7%

row,Compound,cytotoxicity
1,Cc1ccccc1-n1c(SCc2cc(=O)n3ccccc3n2)nc2[nH]ncc2c1=O,-8%
2,Cc1ccc(C2c3c(-c4ccccc4O)n[nH]c3C(=O)N2Cc2ccncc2)cc1 (stereo unspecified),-3.9%
3,Cc1[nH]c2ccc(-c3nnc(SCC(=O)N4CCCc5ccccc54)o3)cc2c1C,-10.5%
4,CCCOc1ccccc1C1CC(=O)NC2=C1C(=O)CCC2 (stereo unspecified),47.3%
5,CCN1C(=O)c2cccc3c(NC(=O)c4ccc5c(c4)OCCO5)ccc1c23,84.7% (active)
6,O=C(CCS(=O)(=O)c1ccc(Br)cc1)N1CCN(c2ccccc2)CC1,-1.2%
7,COCCCn1c2nc3ccccc3nc2c2c(=O)n(Cc3ccccc3Cl)cnc21,-8.1%
8,O=C(CCC1CCCCC1)N1CCN(Cc2ccc3c(c2)OCO3)CC1,-7.9%
9,Cc1cc(C)cc(OCC(=O)Nc2ccc(N3CCN(S(C)(=O)=O)CC3)cc2)c1,-17.3%
10,Cc1ccc(CNC(=O)CN2CCN(Cc3ccc(C)cc3)C2=O)cc1,-20.9%
11,CCN1CCN(c2ncc(C(=O)Nc3ccccc3C(=O)OC)c3ccccc23)CC1,25.8%
12,Cn1c(N2CCN(c3ccccn3)CC2)nc2c1c(=O)n(Cc1ccc(Cl)cc1)c(=O)n2C,66.4% (active)
13,CCn1c(-c2ccco2)nc2ccccc21,6.2%
14,O=C(c1ccccc1)c1coc2ccc(O)c(Cl)c12,-4.8%
15,CCC(c1nnnn1Cc1cccs1)N1CCN(c2nc3ccccc3s2)CC1 (stereo unspecified),-1.9%
16,COCCCNC(=O)c1c(N)n(/N=C/c2cccnc2)c2nc3ccccc3nc12,33.1%
17,COc1ccc2nc(Nc3nc(C)c(CCC(C)C)c(=O)[nH]3)nc(C)c2c1,6.2%
18,CCCc1[nH]nc2c1C(c1cc(OC)cc(OC)c1)C(C#N)=C(N)O2 (stereo unspecified),-4.3%
19,Nn1c(-c2cccs2)nc2sc3c(c2c1=O)CCCC3,-1.4%
20,Cc1cccc(Cn2c(SCCN3CCOCC3)nc3c2c(=O)n(C)c(=O)n3C)c1,-7.8%
21,COc1ccc(NC(=O)N2CCCC(c3nc(-c4ccc(C(C)C)cc4)no3)C2)cc1 (stereo unspecified),56.3% (active)
22,CNC(=O)/C(=N\O)c1ccccc1,-14.1%
23,O=C(Nc1cnn(Cc2ccccc2)c1)c1cc2nc(-c3ccco3)cc(C(F)(F)F)n2n1,6%
24,COc1ccc(Nc2nc(-c3sc(N)nc3C)cs2)cc1,46.6%

row,Compound,cytotoxicity
1,COc1ccc(CCN2CC(C(=O)O)CC2=O)cc1 (stereo unspecified),1.2%
2,CCOC(=O)c1[nH]c(C)c(C(=O)OCC)c1C,-6%
3,c1ccc(CN2CCN(c3ncnc4c3[nH]c3ccccc34)CC2)cc1,15.2%
4,COc1ccc(CC(=O)NCc2ccccc2Cl)cc1S(=O)(=O)N1CCOCC1,1.1%
5,Cc1cc(-c2cc(-c3ccc(Cl)cc3)nc(N)c2C#N)co1,77.8% (active)
6,COc1cccc(Oc2nnnn2-c2ccccc2)c1,-23%
7,CC(C)(C)c1cc(C(=S)N2CCN(CCO)CC2)cc(C(C)(C)C)c1O,-4.1%
8,Cc1ccc2[nH]c3c(c2c1)CCC3=O,-7.5%
9,Cc1cc(NC(=O)c2ccc(S(=O)(=O)N(C)C)cc2)no1,-5.2%
10,COc1ccc(N2CC(O)=C(c3nc4ccccc4s3)C2=N)c(OC)c1,20.6%
11,CS(=O)CCC(NS(=O)(=O)c1ccccc1)C(=O)O (stereo unspecified),-7.3%
12,COc1cc2nc(-c3cccs3)oc(=O)c2cc1OC,16.9%
13,CCCn1c(NC(=O)C2CCN(S(=O)(=O)c3cccs3)CC2)nc2ccccc21,8%
14,Cc1cccc(C)c1NC(=O)C(c1ccccc1)N1CCC2(CC1)OCCO2 (stereo unspecified),9.2%
15,CCC(C)(C)NC(=O)C(c1ccccc1F)N(Cc1ccco1)C(=O)Cn1nnc2ccccc21 (stereo unspecified),2.4%
16,CCCOc1ccc(C(=O)NCCC(=O)NCCCC(=O)OCC)cc1,1.7%
17,c1coc(CNc2nc(N3CCCCC3)nc3ccccc23)c1,25.2%
18,COC(=O)CC(=O)CSc1nc2c(cc1C#N)CCC2,76.1% (active)
19,CCCn1c(=O)c(C(=O)Nc2nnc(CC)s2)c(O)c2ccccc21,51.2% (active)
20,COc1ccc(C(=O)CSC2=C(C#N)C3(CCCCC3)C(C#N)=C(N)N2)cc1,22.5%
21,CC1Cc2ccccc2N1C(=O)Cn1nnc(-c2ccccc2NC(=O)C2CCC2)n1 (stereo unspecified),-11.1%
22,Cc1noc(C)c1S(=O)(=O)N(CC(=O)N1CCn2c1nc1ccccc12)c1ccc(C(C)C)cc1,8.7%
23,c1ccc(CCc2nc(-c3cccnc3)no2)cc1,-9.2%
24,Cn1c(Cn2nnc3ccccc32)nnc1SCC(=O)N1c2ccccc2Sc2ccccc21,-9.1%
